Only some compounds are listed: those with a hit (about 19% of all), similar ones and a draw of the others.
TDP1 cell noCPT = qHTS for Inhibitors of human tyrosyl-DNA phosphodiesterase 1 (TDP1): qHTS in cells in absence of CPT; Potency, µM (series often up to 46.2 µM), inactives show at the top dose activity change, negative = growth inhibition, hits mostly inhibitors; DT40 Tdp1-/- hTDP1 cells, no CPT, ATP luminescence, 48 h; hit rate 15% among 420,000; AID 686978, 2013; further: potency means the concentration at half of the fitted maximal effect; nearly all actives have a fitted effect of over 55% in size
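Compound effects on proliferation are scored in DT40 Tdp1-/-;hTDP1 cells in the absence of CPT. ATP levels (CellTiter-Glo luminescence) are recorded after a ≥48 hr, 37 °C incubation.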
DT40 TDP1 CPT = growth inhibition of DT40 Tdp1-/-;hTDP1 cells with camptothecin (screen for TDP1 inhibitors) | hit rate 12% among 420,000 | Potency, µM (series often up to 46.2 µM), inactives show at the top dose activity change, negative = growth inhibition, most hits filed as inhibitors | chicken DT40 Tdp1-/-;hTDP1 cells + 20 nM CPT, ATP luminescence, 48 h; further: potency means the concentration at half of the fitted maximal effect; nearly all actives have a fitted effect of over 55% in size
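Cell growth measured by CellTiter-Glo luminescence after a minimum 48 h, 37 C compound exposure with 20 nM CPT in Tdp1-knockout DT40 cells stably expressing hTDP1, seeded 400/well; qHTS titration format.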
ELG1 DNA repair = inhibitors of ELG1-dependent DNA repair in HEK293T cells; HEK293T ELG1-luciferase reporter, luminescence, 16 h; DNA damage induced by 5-fluorouridine; Potency, µM (titrated, usually from 46.1 µM), inactives show top-dose activity change, negative = inhibition, most hits filed as inhibitors; hit rate 2.3% among 330,000; further: potency means the concentration at half of the fitted maximal effect; nearly all actives have a fitted effect of over 55% in size
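DMSO vehicle served as the neutral condition. Each well held 2,000 cells given 5-fluorouridine plus compound; after 16 hr at 37 °C/5% CO2, ONE-Glo was added and luciferase measured 30 min later.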
HT1080 IDH1KD tx = toxicity to HT-1080 IDH1 knockdown cells (counter line) | HT-1080 IDH1 knockdown viability, ATP luminescence, 48 h | hit rate 2% among 360,000 | Potency, µM (doses to about 46.1 µM), inactives show at the highest dose activity, negative = toxicity, actives largely listed as cytotoxic;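 further: potency means the concentration at half of the fitted maximal effect; 0% = DMSO wells and -100% = cell-free medium wells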
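After a 2 h attachment period, IDH1KD HT-1080 cells took pin-transferred compound for 48 h at 37 °C; ATP-based luminescence after 10 min room-temperature reagent incubation reported viability.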
IL1B secr inh = inflammasome signaling inhibition, IL-1 beta readout. hit rate 4.7% among 360,000. activity change, % at 57.5 µM. THP-1 LPS/ATP IL-1B secretion, AlphaLISA, 16 h; stronger effect = lower value; in the data active means activity change below about -50%; inconclusive means mostly about -30% to -49%
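Secreted IL-1B measured by AlphaLISA bead assay after 16 h compound exposure of THP-1 cells; compounds (final up to 57.5 uM) added 1 h before LPS (250 ng/mL) and ATP (1.25 mM) stimulation; lower signal means less secretion.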
HT1080-NT tox = kills 2HG-producing HT-1080-NT fibrosarcoma cells. hit rate 1.6% among 360,000. HT-1080-NT fibrosarcoma viability, CellTiter-Glo ATP luminescence, 48 h. Potency, µM (doses to about 46.1 µM), without a hit: top-dose activity, negative = less viability, hits mostly cytotoxic. AID 686970;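 further: NT is the 2HG producing partner of a matched IDH1 knockdown line; potency means the concentration at half of the fitted maximal effect; 0% = DMSO-treated cells and -100% = media-only wells without cells; nearly all actives have a fitted effect of over 55% in size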
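A 48-hour cytotoxicity screen used HT-1080-NT cells plated 2 hours before compound delivery. ATP-based CellTiter-Glo luminescence measured viability, normalized to DMSO and no-cell controls.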
* marks the source's active call; other numbers are inactive results; ? = inconclusive; nt = no result shown; ! = not confirmed by another sample; [ ] = another dose, or the depositor's remark. Unless noted, the call rests on the fitted dose curve; in most records, active means well fitted curve in the direction sought with a large enough effect; inconclusive means small, poorly fitted or top-dose-only effect, or another doubt; inactive means no such curve, though single readings can be large; an effect the other way counts as inactive or inconclusive. Unless noted, on the % scale 0 is the no-effect control and ±100 the full control effect.

SMILES	TDP1 cell noCPT	DT40 TDP1 CPT	ELG1 DNA repair	HT1080 IDH1KD tx	IL1B secr inh	HT1080-NT tox
CN1/C(=C/C(=O)COC(=O)CN2C(=O)C3CC=CCC3C2=O)C(C)(C)c2ccccc21 (stereo not drawn)	16µM*	?	nt	-19%	-11	-7%
CC1(C(=O)Nc2ccc(Cl)cc2)Cc2c(-c3ccc4c(c3)OCO4)ccnc2O1 (stereo not drawn)	?	?	nt	?	64	?
O=C(/C=C/c1c(F)cccc1Cl)N1CCOCC1	1%	7%	?	6%	-4	0%
O=S(=O)(/N=C(/Nc1ccc(Cl)c(S(=O)(=O)N2CCOCC2)c1)c1ccc(F)cc1)c1ccccc1	?	?	?	-10%	-18	-15%
O=C1C(=C(O)c2ccccc2)C(=O)c2ccccc21	-14%	?	?	0%[9.24 µM]	5	-29%
CCCc1[nH]nc2c1C(c1ccc(O)c(OC)c1)C(C#N)=C(N)O2 (stereo not drawn)	-25%	-16%	10%	-3%	-67*	1%
COc1ccc2ccccc2c1-c1csc(N)n1	-9%	-2%	0%	8%	-13	-3%
CCc1noc(C)c1C(=O)Nc1nc(-c2ccc(OC)cc2OC)cs1	16µM*	?	?	-2%	12	-17%
C/C(CC(=O)Nc1ccc(Cl)cc1)=N\NC(=O)C(=O)N1CCCCC1	-3%	7%	?	-26%	12	-1%
CCN1CCN(S(=O)(=O)c2ccc(Cl)c(C(=O)N(CC)Cc3ccccc3)c2)CC1	?	?	5%	-2%	-5	0%
COCCCNC(=O)c1cc2c(-c3ccc(Cl)cc3)nn(C)c2s1	?	?	?	-16%	0	-17%
COc1ccc(OC)c2nc3c(C(=O)NCCN(C)C)cccc3nc12	2.6µM*	1.6µM*	nt	21µM*	-100*	?
O=C(NC(=O)N1CCN(c2ccc([N+](=O)[O-])cn2)CC1)c1ccccc1F	9.2µM*	?	?	5%	1	3%
CCOC(=O)N1CCN(Cc2cc(Cl)c3cccnc3c2O)CC1	0.46µM*	0.82µM*	3.7µM*	3.3µM*	62	5.8µM*
O=C1C(=O)c2c(ccc3ccccc23)-c2ccccc21	0.52µM*	0.58µM*	nt	1.8µM*	-87*	4.6µM*
Cc1ccc(Cl)c2sc(N3CCN(C(=O)C4CC4)CC3)nc12	?	-6%	nt	nt	nt	nt
COc1ccc(N2CCN(c3nc4c(C)cccn4c(=O)c3/C=C(\C#N)C(N)=O)CC2)cc1	?	?	13µM*	1%	17	3%
N#Cc1cccc(NC(=O)N2CC[C@@]3(CCCN(C(=O)c4csnn4)C3)C2)c1	-8%	22%	nt	nt	nt	nt
Cc1ccc(C2C3=C(CC(C)(C)CC3=O)OC3=C2C(=O)CC(C)(C)C3)cc1	-12%	-6%	9%	22%	-15	21%
COc1ccc(-c2noc(-c3cccnc3N3CCN(c4ccc(OC)cc4)CC3)n2)cc1	8.2µM*	15µM*	nt	nt	nt	nt

Source: PubChem (National Center for Advancing Translational Sciences (NCATS))
